{"source": "PubChem BioAssay AID1053143", "about": "(Broad Institute, 2014)", "note": "The campaign covered roughly 3,400 compounds. About 120 (3.5%) were called active. Only a sample is shown. Results with a measured potency or affinity are listed apart. Values without a mark were called inactive. The rule behind the calls is not given here.", "data": [{"experiment": "HepG2 cell cytotoxicity, dose response, cytotoxicity control, ATP luminescence, cherry-pick, activator set 2 (AID 1053143)", "details": "HepG2 viability, CellTiter-Glo ATP luminescence, 72 h; series mostly up to 26 µM; activity change, negative = cytotoxicity: at the top concentration", "values": [{"molecule": "Cc1nc(-c2ccc(NC(=O)CC(C)C)cc2)cs1", "activity change, negative = cytotoxicity": "-11.5%"}, {"molecule": "Cc1nc(-c2ccc(NC(=O)c3ccccc3Br)cc2)cs1", "activity change, negative = cytotoxicity": "-4.14%"}, {"molecule": "O=C(Nc1ccccc1N1CCN(c2ccccc2)CC1)c1ccccc1", "activity change, negative = cytotoxicity": "-2.97%"}, {"molecule": "O=C(NC(=O)c1ccccc1)Nc1ccccc1O", "activity change, negative = cytotoxicity": "-14.8%"}, {"molecule": "CCCNC(=O)Nc1cccc(C(=O)OC)c1", "activity change, negative = cytotoxicity": "-14.5%"}, {"molecule": "c1ccc(-c2cnnc(-c3ccccn3)n2)cc1", "activity change, negative = cytotoxicity": "-3.23%"}, {"molecule": "Nc1ccc2nc(-c3ccccc3)cnc2c1", "activity change, negative = cytotoxicity": "-14.5%"}, {"molecule": "O=C(Nc1nccs1)c1cc2c(s1)-c1ccccc1OC2", "activity change, negative = cytotoxicity": "-3.47%"}, {"molecule": "Cc1cc(O)c(NC(=O)c2cccc([N+](=O)[O-])c2)cc1C", "activity change, negative = cytotoxicity": "1.55%"}, {"molecule": "COc1ccc(CCN2C(=NC(C)=O)SC3CS(=O)(=O)CC32)cc1OC", "note": "(stereo not given)", "activity change, negative = cytotoxicity": "1.28%"}, {"molecule": "COc1cccc(N/N=C/c2cccc(Br)c2O)c1", "activity change, negative = cytotoxicity": "-1.94%"}, {"molecule": "Clc1ccccc1C=NNc1ccccn1", "activity change, negative = cytotoxicity": "-19.2%"}, {"molecule": "CCCCSc1nnc(-c2ccc(C)cc2)n1C", "activity change, negative = cytotoxicity": "-6.32%"}, {"molecule": "Clc1ccc(Cn2c(/C=C/c3ccco3)nc3ccccc32)cc1", "activity change, negative = cytotoxicity": "-7.76%"}, {"molecule": "Cc1ccc(/C=C/c2nc3ccccc3[nH]2)o1", "activity change, negative = cytotoxicity": "-25.4%"}, {"molecule": "COc1ccccc1C(=O)Nc1ccc2c(C)cc(=O)oc2c1", "activity change, negative = cytotoxicity": "7.5%"}, {"molecule": "c1ccc2[nH]c(SCC3CCCCO3)nc2c1", "note": "(stereo not given)", "activity change, negative = cytotoxicity": "9.84%"}, {"molecule": "Cc1cc2ncc(-c3ccccc3)nc2cc1C", "activity change, negative = cytotoxicity": "-23.2%"}, {"molecule": "Oc1ccc(-c2cnc3ccccc3n2)cc1", "activity change, negative = cytotoxicity": "-12%"}, {"molecule": "Cn1c2nc3ccccc3c-2nc2ccccc21", "activity change, negative = cytotoxicity": "-1.19%"}, {"molecule": "CCCCOC(=O)Nc1ccc(C(=O)OC)cc1", "activity change, negative = cytotoxicity": "-10.3%"}, {"molecule": "CC1CCc2nc3sc4c(c3c(N)c2C1)CCCC4", "note": "(stereo not given)", "activity change, negative = cytotoxicity": "-18.5%"}, {"molecule": "O=C(Nc1nc(-c2nc3ccccc3s2)cs1)C1CC1", "activity change, negative = cytotoxicity": "-14.7%"}, {"molecule": "COc1ccc(-c2nc3ccccc3s2)cc1NC(C)=O", "activity change, negative = cytotoxicity": "6.95%"}, {"molecule": "Cc1nn2c(=O)cc(COC(=O)c3c(F)cccc3Cl)nc2s1", "activity change, negative = cytotoxicity": "11.9%"}, {"molecule": "COc1ccc(/C=C/c2nnc(NC(C)=O)s2)cc1", "activity change, negative = cytotoxicity": "-7.78%"}, {"molecule": "COc1cccc(C(=O)Nc2nc(C)cs2)c1", "activity change, negative = cytotoxicity": "-14.1%"}, {"molecule": "Cc1csc(NC(=O)c2ccc(C)s2)n1", "activity change, negative = cytotoxicity": "-0.98%"}, {"molecule": "O=C(/C=C/c1cccs1)NCc1cccs1", "activity change, negative = cytotoxicity": "-4.94%"}, {"molecule": "O=C(Nc1ccc2c(c1)OCO2)c1ccccn1", "activity change, negative = cytotoxicity": "-28.9%"}, {"molecule": "O=C(O)c1ccc(-c2noc(-c3ccccc3Cl)n2)cc1", "activity change, negative = cytotoxicity": "-9.54%"}, {"molecule": "O=C(Nc1ccc(F)cc1)Nc1ccc2c(c1)CCC2", "activity change, negative = cytotoxicity": "0.599%"}, {"molecule": "O=C(Nc1cccc(F)c1)Nc1ccc2c(c1)CCC2", "activity change, negative = cytotoxicity": "-10.1%"}, {"molecule": "COc1cc(/C=C/C(=O)OCC(=O)NCCc2ccccc2)cc(OC)c1OC", "activity change, negative = cytotoxicity": "-6.38%"}, {"molecule": "COc1cc(/C=C/C(=O)N2C(=O)c3cccc(N)c3C2=O)cc(OC)c1OC", "activity change, negative = cytotoxicity": "-13.5%"}, {"molecule": "Cc1cc(C(=O)COC(=O)c2ccc(O)cc2O)c(C)n1C(C)C", "activity change, negative = cytotoxicity": "-5.63%"}, {"molecule": "c1ccc(-c2csc(N3CCOCC3)n2)cc1", "activity change, negative = cytotoxicity": "-5.01%"}, {"molecule": "Nc1nc(-c2ccc3c(c2)CCO3)cs1", "activity change, negative = cytotoxicity": "-9.81%"}, {"molecule": "O=C(c1ccc(N2CCOCC2)cc1)c1cccs1", "activity change, negative = cytotoxicity": "27.7%"}, {"molecule": "COc1cc(/C=N/Nc2ccc(Cl)c(C(=O)O)c2)ccc1OC(=O)c1cccs1", "activity change, negative = cytotoxicity": "-11.9%"}, {"molecule": "O=c1oc2ccccc2c2c1ncn2CCN1CCOCC1", "activity change, negative = cytotoxicity": "1.21%"}, {"molecule": "O=S(=O)(c1ccc(Cl)cc1)N1CCN(Cc2ccc(O)c3ncccc23)CC1", "activity change, negative = cytotoxicity": "-26.6%"}, {"molecule": "CCc1ccc(CNCCNC(=O)c2ccco2)cc1", "activity change, negative = cytotoxicity": "-19.8%"}, {"molecule": "O=c1c2ccccc2nnn1CSc1nnc2ccccn12", "activity change, negative = cytotoxicity": "-3.79%"}, {"molecule": "CCC(C)(C)c1ccc2c(c1)C(=O)c1ccccc1C2=O", "activity change, negative = cytotoxicity": "-13.3%"}, {"molecule": "O=C(NCCO)c1ccc2c3n(nc2c1)-c1ccccc1CO3", "activity change, negative = cytotoxicity": "-34%"}, {"molecule": "O=C(O)c1ccc2c3n(nc2c1)-c1ccc(Cl)cc1CO3", "activity change, negative = cytotoxicity": "-30.5%"}, {"molecule": "COCCNC(=O)c1ccc2c3n(nc2c1)-c1ccc(C)cc1CO3", "activity change, negative = cytotoxicity": "-14.6%"}, {"molecule": "O=C(c1ccc2c3n(nc2c1)-c1ccc(Cl)cc1CO3)N1CCOCC1", "activity change, negative = cytotoxicity": "-29.3%"}, {"molecule": "CCOC(=O)c1sc(=NC(=O)c2ccccc2Br)n(C)c1C", "activity change, negative = cytotoxicity": "22.1% [at 12 µM]"}, {"molecule": "COc1ccc(CCC(=O)Nc2nnc(C)s2)cc1", "activity change, negative = cytotoxicity": "-5.22%"}, {"molecule": "CC(=O)Nc1ccc(-c2cc(N)n(-c3ccccc3)n2)cc1", "activity change, negative = cytotoxicity": "-17.1%"}, {"molecule": "Cc1ccc(OC(=O)c2c(C)nn(-c3ccccc3)c2C)cc1", "activity change, negative = cytotoxicity": "5.12%"}, {"molecule": "Cc1ccc2cc(/C=C/C(=O)c3ccco3)c(Cl)nc2c1", "activity change, negative = cytotoxicity": "-14.8%"}, {"molecule": "CCOC(=O)N1N=C(CC)CC1(O)C(F)(F)F", "note": "(stereo not given)", "activity change, negative = cytotoxicity": "10.4%"}, {"molecule": "COC(=O)c1ccc(-c2cc3onc(-c4ccccc4)c3c(=O)n2C)cc1", "activity change, negative = cytotoxicity": "13%"}, {"molecule": "Cn1c(-c2ccc(F)c(F)c2)cc2onc(-c3ccccc3)c2c1=O", "activity change, negative = cytotoxicity": "-9.83%"}, {"molecule": "CC(C)C1COC(c2cccc3ccccc23)=N1", "note": "(stereo not given)", "activity change, negative = cytotoxicity": "-1.51%"}, {"molecule": "CC(=O)c1ccc(NC(=O)c2ccn(C(=O)OCC(C)C)n2)cc1", "activity change, negative = cytotoxicity": "-22.6%"}, {"molecule": "COc1ccc2cc(CCNC(=O)c3cccs3)c(=O)[nH]c2c1", "activity change, negative = cytotoxicity": "-6.15%"}, {"molecule": "CCOC(=O)c1csc(NC(=O)c2cccs2)n1", "activity change, negative = cytotoxicity": "-11.3%"}, {"molecule": "Cc1csc(=NC(=O)c2ccccc2)n1C", "activity change, negative = cytotoxicity": "-4.28%"}, {"molecule": "CC(C)C(=O)Nc1ccc(NC(=O)c2cc3ccccc3o2)cc1", "activity change, negative = cytotoxicity": "-10.1%"}, {"molecule": "COc1ccc2nc(NC3=NCCC3)sc2c1", "activity change, negative = cytotoxicity": "-13.8%"}, {"molecule": "CCOC(=O)c1cccc(NC(=O)c2ccc(F)cc2F)c1", "activity change, negative = cytotoxicity": "-13.7%"}]}]}
